The source of these data is PubChem BioAssay (EPA / NIEHS).

The term AC50 denotes the midpoint of the concentration-response curve, whichever way the signal moves.

Records with an inconclusive call do not appear. Calls of active or inactive are those of the source. The calls were made as follows, unless noted: active = hit-call score of the fitted dose curve at least 0.9, where 1 is the maximum; inactive = score below 0.9.

Experiment [1] can be described thus: ATG_TCF_b_cat_CIS: Attagene CIS-FACTORIAL HepG2 Assay for human T-Cell-Factor with beta-catenin (TCF/b-cat) (AID 2282965). The note with it: HepG2 TCF/beta-catenin cis-reporter transcription, actives raise or lower the signal. The gist of the method: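 Endogenous transcription factor activity is captured through cis-promoter reporter constructs transiently introduced into human HepG2 liver cells. Induced reporter mRNA is measured after 24 h and fitted bidirectionally relative to DMSO.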

A short description of experiment [2]: ATG_TAL_CIS: Attagene CIS-FACTORIAL HepG2 Assay for human TAL Basal Promoter (AID 2282966).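 Also: background control endpoint measuring basal TAL promoter reporter mRNA not a specific factor.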 The note with it: HepG2 Attagene cis-factorial TAL promoter reporter; actives raise or lower the signal. The gist of the method: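 Fluorescence of labelled reporter cDNA fragments, resolved by capillary electrophoresis, gave the readout. Human HepG2 liver cells carried transiently transfected cis-element reporter units and were treated for 24 hours; activity was fitted bidirectionally against DMSO.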

Experiment [3] is described as follows: ATG_TGFb_CIS: Attagene CIS-FACTORIAL HepG2 Assay for human Transforming Growth Factor (TGF) (AID 2282967). The note with it: HepG2 Attagene CIS TGFb reporter, mRNA transcription; actives raise or lower the signal. In a few lines: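 Transcript-level reporter readout: HepG2 transfectants, 24 h exposure, RNA to cDNA, reporter-specific PCR, fluorescent primer extension, capillary sizing against ROX standards. Gain- or loss-of-signal relative to DMSO.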

Experiment [4] is described as follows: ATG_VDRE_CIS: Attagene CIS-FACTORIAL HepG2 Assay for human Vitamin D Receptor Element (VDRE) (AID 2282968). The settings on record: HepG2 VDRE cis-reporter transcription, actives raise or lower the signal. The gist of the method:
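Reporter mRNA induction, quantified by capillary electrophoresis of fluorescently labelled RT-PCR products, was read 24 h after dosing HepG2 cells carrying transiently transfected cis-regulated reporter units; gain or loss relative to DMSO.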

In experiment [5] the target is Estrogen receptor (Homo sapiens) (UniProt P03372). As to the kind of experiment: ATG_ERa_TRANS: Attagene TRANS-FACTORIAL HepG2 Assay for human Estrogen Receptor alpha (ERa) (AID 2282970; active = hit-call score of the fitted dose curve at least 0.9, where 1 is the maximum). The note with it: HepG2 Attagene TRANS ERa GAL4 reporter, mRNA. In a few lines: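 Human liver HepG2, transient transfection of multiple GAL4-UAS reporter units; TRANS format (exogenous NR-Gal4 chimera). 24 h dosing. Readout: reporter mRNA, RT-PCR, 6-FAM primer extension, HpaI digest, capillary electrophoresis. Positive direction vs DMSO.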

Experiment [6] addresses X-box-binding protein 1 (Homo sapiens) (UniProt P17861). As to the kind of experiment: ATG_Xbp1_CIS: Attagene CIS-FACTORIAL HepG2 Assay for human X-box Binding Protein 1 (XBP1) (AID 2282972). The note with it: HepG2 XBP1 cis-element reporter, Attagene multiplex; actives raise or lower the signal. The gist of the method: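 HepG2 cells transiently transfected with multiple cis-element reporter units report endogenous TF activity; 24 h exposure, then reporter mRNA measured by RT-PCR, 6-FAM labelling, HpaI digestion and capillary electrophoresis. Bidirectional fitting versus DMSO.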

In experiment [7] the target is Oxysterols receptor LXR-beta (Homo sapiens) (UniProt P55055). As to the kind of experiment: ATG_LXRb_TRANS: Attagene TRANS-FACTORIAL HepG2 Assay for human Liver X Receptor beta (LXRb) (AID 2282981; active = hit-call score of the fitted dose curve at least 0.9, where 1 is the maximum). The settings on record: HepG2 Attagene TRANS GAL4-LXRb reporter, mRNA. The gist of the method: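 Transient transfection HepG2 (multiplexed RTUs, GAL4-UAS); NR-Gal4 chimera; 24 h exposure; RNA → RT-PCR → 6-FAM primer extension → HpaI → CE; increase vs DMSO.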

The target of experiment [8] is Transcriptional activator Myb (Homo sapiens) (UniProt P10242). As to the kind of experiment: ATG_Myb_CIS: Attagene CIS-FACTORIAL HepG2 Assay for human Myeloblastosis (Myb) Proto-Oncogene Transcription Factor (AID 2282986). The settings on record: HepG2 Attagene CIS-FACTORIAL Myb reporter transcription; actives raise or lower the signal. The gist of the method: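 After 24 h of compound dosing, total RNA from transfected HepG2 cells is reverse-transcribed and the reporter sequences amplified, labeled and separated by capillary electrophoresis. Values come from bidirectional fitting against DMSO.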

Experiment [9] has as its target Steroid hormone receptor ERR1 (Homo sapiens) (UniProt P11474). The experiment in a line: ATG_ERRa_TRANS: Attagene TRANS-FACTORIAL HepG2 Assay for human Estrogen-Related Receptor alpha (ERRa) (AID 2282971; active = hit-call score of the fitted dose curve at least 0.9, where 1 is the maximum). The settings on record: HepG2 Attagene TRANS reporter, ERRa transactivation. In a few lines:
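Reporter transcript induction was quantified by RT-PCR and capillary electrophoresis of FAM-labelled, HpaI-cut products after 24 h treatment of HepG2 cells carrying transiently transfected GAL4-UAS reporter units and an exogenous ERRa-Gal4 fusion; activity scored as increase over DMSO.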

Experiment [10] in a line: ATG_M_06_TRANS: Attagene TRANS-FACTORIAL HepG2 Assay for M06 Transcription Factor (Internal Marker) (AID 2282983; active = hit-call score of the fitted dose curve at least 0.9, where 1 is the maximum;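 also: reporter transcript level by RT-PCR then capillary electrophoresis fluorescence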). The note with it: HepG2 Attagene TRANS M06 internal marker reporter. The gist of the method:
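Transfect HepG2 with MRTUs → dose compounds 24 h → isolate RNA, oligo(dT) RT → PCR with reporter primers → 6-FAM primer extension → HpaI digest → CE fragment analysis. Positive direction vs DMSO.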

Experiment [11] can be described thus: ATG_M_19_TRANS: Attagene TRANS-FACTORIAL HepG2 Assay for M19 Transcription Factor (Internal Marker) (AID 2282974; active = hit-call score of the fitted dose curve at least 0.9, where 1 is the maximum). The settings on record: HepG2 Attagene TRANS-FACTORIAL M19 internal marker reporter. The gist of the method: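 Transfected HepG2 (GAL4-UAS MRTUs), 24 h compound, TriZol RNA, DNase-treated RT, reporter PCR, FAM label, HpaI digest, CE fluorescence; gain vs DMSO.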

Experiment [12] addresses Bile acid receptor (Homo sapiens) (UniProt Q96RI1). The experiment in a line: ATG_FXR_TRANS: Attagene TRANS-FACTORIAL HepG2 Assay for Farnesoid X Receptor (FXR) (AID 2282979; active = hit-call score of the fitted dose curve at least 0.9, where 1 is the maximum;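 also: hits raise reporter mRNA above DMSO so AC50 marks FXR activation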). The settings on record: HepG2 Attagene TRANS FXR-GAL4 reporter transcription. In a few lines: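 Transient transfection of HepG2 with multiplexed GAL4-UAS reporter units; exogenous FXR-GAL4 chimera. Dose 24 h → TriZol RNA → oligo(dT) RT → PCR, 6-FAM primer extension, HpaI cut → CE. Gain vs DMSO.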

The target in experiment [13] is Oxysterols receptor LXR-alpha (Homo sapiens) (UniProt Q13133). The experiment in a line: ATG_LXRa_TRANS: Attagene TRANS-FACTORIAL HepG2 Assay for human Liver X Receptor alpha (LXRa) (AID 2282980; active = hit-call score of the fitted dose curve at least 0.9, where 1 is the maximum). The note with it: HepG2 Attagene TRANS reporter, LXRa transactivation. In a few lines:
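Transfect HepG2 with GAL4-UAS multiplex reporter constructs (TRANS format, chimeric receptor-GAL4); treat 24 h; extract RNA, reverse-transcribe, PCR-amplify, FAM-label, HpaI-digest; resolve fragments by capillary electrophoresis. Upward response vs DMSO.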

The target of experiment [14] is Hepatocyte nuclear factor 4-alpha (Homo sapiens) (UniProt P41235). As to the kind of experiment: ATG_HNF4a_TRANS: Attagene TRANS-FACTORIAL HepG2 Assay for human Hepatocyte Nuclear Factor 4 alpha (HNF4a) (AID 2282982; active = hit-call score of the fitted dose curve at least 0.9, where 1 is the maximum). The note with it: HepG2 HNF4a transactivation reporter, mRNA readout. In a few lines: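 Readout is fluorescent reporter-transcript fragments resolved by capillary electrophoresis after RT-PCR from HepG2 cells dosed for 24 h. Cells carried transfected GAL4-UAS reporter constructs measuring exogenous NR-GAL4 chimera activity; DMSO served as baseline.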

Experiment [15] is described as follows: ATG_M_32_TRANS: Attagene TRANS-FACTORIAL HepG2 Assay for M32 Transcription Factor (Internal Marker) (AID 2282984; active = hit-call score of the fitted dose curve at least 0.9, where 1 is the maximum;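 also: transcript level of a background control reporter unit measured by RT-PCR and capillary electrophoresis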). The settings on record: HepG2 Attagene TRANS M32 internal marker reporter. The gist of the method:
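Measures reporter mRNA induction in human HepG2 liver cells after 24 h chemical treatment. Transcripts from transiently transfected GAL4-UAS reporter units are amplified, fluorescently labelled and sized by capillary electrophoresis; gain of signal relative to DMSO.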

In experiment [16] the target is Nuclear receptor subfamily 4 group A member 2 (Homo sapiens) (UniProt P43354). The experiment in a line: ATG_NURR1_TRANS: Attagene TRANS-FACTORIAL HepG2 Assay for human Nuclear Receptor Related Protein 1 (NURR1) (AID 2282985; active = hit-call score of the fitted dose curve at least 0.9, where 1 is the maximum). The settings on record: HepG2 Attagene TRANS reporter, mRNA readout. The gist of the method: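 Transient transfection of HepG2, human liver cells, with multiple GAL4-UAS reporter transcription units. Cells dosed 24 h, RNA isolated, reverse-transcribed, PCR-amplified, FAM-labelled, HpaI-digested, sized by capillary electrophoresis. DMSO served as negative control.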

The target of experiment [17] is Estrogen-related receptor gamma (Homo sapiens) (UniProt P62508). The experiment in a line: ATG_ERRg_TRANS: Attagene TRANS-FACTORIAL HepG2 Assay for human Estrogen-Related Receptor gamma (ERRg) (AID 2282977; active = hit-call score of the fitted dose curve at least 0.9, where 1 is the maximum;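 also: hits increase reporter signal over DMSO so potencies reflect activators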). The note with it: HepG2 Attagene TRANS reporter, ERRg transactivation. In a few lines: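 Transfect HepG2 with multiple GAL4-UAS reporter transcription units; dose chemicals 24 h; isolate RNA, reverse-transcribe with oligo(dT), PCR-amplify, label with 6-FAM, digest with HpaI; size fragments by capillary electrophoresis. DMSO serves as negative control.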

In experiment [18] the target is Glucocorticoid receptor (Homo sapiens) (UniProt P04150). As to the kind of experiment: ATG_GR_TRANS: Attagene TRANS-FACTORIAL HepG2 Assay for human Glucocorticoid Receptor (GR) (AID 2282978; active = hit-call score of the fitted dose curve at least 0.9, where 1 is the maximum;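 also: activators score as hits since higher reporter transcript over DMSO is fitted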). The settings on record: HepG2 Attagene TRANS GR reporter, mRNA transcription. In a few lines:
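After 24 h incubation with test chemical, transfected HepG2 cells were lysed for RNA; reporter cDNA was amplified, FAM-labelled, HpaI-digested and sized on a capillary analyser. Signal gain relative to DMSO was scored.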

Experiment [19] concerns the target Nuclear receptor subfamily 1 group I member 3 (Homo sapiens) (UniProt Q14994). The experiment in a line: ATG_CAR_TRANS: Attagene TRANS-FACTORIAL HepG2 Assay for human Constitutive Androstane Receptor (CAR) (AID 2282969; active = hit-call score of the fitted dose curve at least 0.9, where 1 is the maximum;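 also: activators raise reporter mRNA above DMSO so AC50 marks induction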). The note with it: HepG2 Attagene TRANS-FACTORIAL CAR reporter. The gist of the method: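 Readout is reporter mRNA induction, quantified by fluorescent primer extension and capillary electrophoresis after RT-PCR. Cells were HepG2 transiently carrying chimeric NR-Gal4 constructs with GAL4-UAS reporters, treated for 24 h; activity scored upward from DMSO.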

Chain of X-box-binding protein 1 (Homo sapiens) (P17861 whole entry, looked up): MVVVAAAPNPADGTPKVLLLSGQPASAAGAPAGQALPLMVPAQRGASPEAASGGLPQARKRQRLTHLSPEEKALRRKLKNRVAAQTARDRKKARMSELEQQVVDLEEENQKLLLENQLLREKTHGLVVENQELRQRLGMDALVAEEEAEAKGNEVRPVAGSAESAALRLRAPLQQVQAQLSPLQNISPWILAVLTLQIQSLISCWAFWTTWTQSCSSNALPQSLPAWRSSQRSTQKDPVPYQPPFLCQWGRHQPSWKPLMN
Chain of Oxysterols receptor LXR-beta (Homo sapiens) (P55055 whole entry, looked up, the tested form may be a part): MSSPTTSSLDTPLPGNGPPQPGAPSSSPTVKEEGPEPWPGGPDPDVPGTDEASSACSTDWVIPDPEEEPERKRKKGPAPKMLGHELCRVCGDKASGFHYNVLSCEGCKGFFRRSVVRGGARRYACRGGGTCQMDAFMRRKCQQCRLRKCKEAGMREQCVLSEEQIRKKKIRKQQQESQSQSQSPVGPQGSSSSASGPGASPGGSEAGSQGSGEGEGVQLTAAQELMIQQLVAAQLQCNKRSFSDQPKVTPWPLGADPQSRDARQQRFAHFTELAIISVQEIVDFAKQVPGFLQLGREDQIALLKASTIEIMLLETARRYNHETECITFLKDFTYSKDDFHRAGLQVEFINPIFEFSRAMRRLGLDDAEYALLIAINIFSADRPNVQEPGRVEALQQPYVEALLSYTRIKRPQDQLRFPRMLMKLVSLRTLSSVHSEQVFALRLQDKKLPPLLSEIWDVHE
Chain of Transcriptional activator Myb (Homo sapiens) (P10242 whole entry, looked up): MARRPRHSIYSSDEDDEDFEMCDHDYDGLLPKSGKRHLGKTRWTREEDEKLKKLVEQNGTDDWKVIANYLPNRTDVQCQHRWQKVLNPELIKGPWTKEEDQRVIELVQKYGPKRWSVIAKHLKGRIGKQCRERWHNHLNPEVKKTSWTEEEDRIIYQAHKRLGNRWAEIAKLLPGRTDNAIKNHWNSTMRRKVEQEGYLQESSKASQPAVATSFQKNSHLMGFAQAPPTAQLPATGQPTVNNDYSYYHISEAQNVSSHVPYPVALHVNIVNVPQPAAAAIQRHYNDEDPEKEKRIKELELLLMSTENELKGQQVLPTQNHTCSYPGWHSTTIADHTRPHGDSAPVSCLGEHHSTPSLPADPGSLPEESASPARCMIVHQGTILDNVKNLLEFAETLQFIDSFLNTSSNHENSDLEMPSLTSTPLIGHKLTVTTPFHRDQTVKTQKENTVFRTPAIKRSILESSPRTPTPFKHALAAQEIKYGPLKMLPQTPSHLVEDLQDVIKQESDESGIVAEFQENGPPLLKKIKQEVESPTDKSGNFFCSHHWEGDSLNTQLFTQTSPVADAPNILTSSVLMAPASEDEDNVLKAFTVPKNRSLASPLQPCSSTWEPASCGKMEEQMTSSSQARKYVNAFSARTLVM
Chain of Estrogen receptor (Homo sapiens) (P03372 whole entry, looked up, the tested form may be a part): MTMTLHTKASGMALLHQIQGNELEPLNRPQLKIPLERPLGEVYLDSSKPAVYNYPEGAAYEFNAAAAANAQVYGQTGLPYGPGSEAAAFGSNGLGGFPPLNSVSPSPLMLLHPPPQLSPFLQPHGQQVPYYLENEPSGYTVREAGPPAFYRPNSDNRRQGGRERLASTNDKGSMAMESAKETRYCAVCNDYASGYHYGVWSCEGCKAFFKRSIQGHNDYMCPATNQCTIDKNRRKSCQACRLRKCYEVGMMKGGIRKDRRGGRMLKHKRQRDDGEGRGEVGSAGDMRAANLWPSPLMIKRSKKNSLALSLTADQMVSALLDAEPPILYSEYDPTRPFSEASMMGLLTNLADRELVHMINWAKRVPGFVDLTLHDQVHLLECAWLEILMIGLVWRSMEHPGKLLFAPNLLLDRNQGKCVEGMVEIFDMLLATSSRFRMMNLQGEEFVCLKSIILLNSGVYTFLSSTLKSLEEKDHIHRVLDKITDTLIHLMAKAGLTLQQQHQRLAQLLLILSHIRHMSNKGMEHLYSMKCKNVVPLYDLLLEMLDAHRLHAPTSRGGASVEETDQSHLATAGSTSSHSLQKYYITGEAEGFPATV
Chain of Nuclear receptor subfamily 4 group A member 2 (Homo sapiens) (P43354 whole entry, looked up, the tested form may be a part): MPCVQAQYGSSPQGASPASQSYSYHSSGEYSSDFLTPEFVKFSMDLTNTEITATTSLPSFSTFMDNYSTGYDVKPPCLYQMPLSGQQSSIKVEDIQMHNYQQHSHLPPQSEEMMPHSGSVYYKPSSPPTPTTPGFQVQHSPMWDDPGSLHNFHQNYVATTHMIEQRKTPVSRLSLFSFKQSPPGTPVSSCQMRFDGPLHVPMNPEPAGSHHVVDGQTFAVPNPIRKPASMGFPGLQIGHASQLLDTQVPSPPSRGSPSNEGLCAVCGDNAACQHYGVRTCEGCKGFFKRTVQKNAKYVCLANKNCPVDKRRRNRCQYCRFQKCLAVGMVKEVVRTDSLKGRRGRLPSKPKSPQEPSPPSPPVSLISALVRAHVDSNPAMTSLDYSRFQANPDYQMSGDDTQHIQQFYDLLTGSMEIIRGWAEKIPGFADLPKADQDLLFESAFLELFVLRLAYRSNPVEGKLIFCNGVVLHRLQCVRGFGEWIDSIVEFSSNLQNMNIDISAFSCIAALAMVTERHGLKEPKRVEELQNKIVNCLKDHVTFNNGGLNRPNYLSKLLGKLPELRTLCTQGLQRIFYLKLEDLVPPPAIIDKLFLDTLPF
Chain of Hepatocyte nuclear factor 4-alpha (Homo sapiens) (P41235 whole entry, looked up, the tested form may be a part): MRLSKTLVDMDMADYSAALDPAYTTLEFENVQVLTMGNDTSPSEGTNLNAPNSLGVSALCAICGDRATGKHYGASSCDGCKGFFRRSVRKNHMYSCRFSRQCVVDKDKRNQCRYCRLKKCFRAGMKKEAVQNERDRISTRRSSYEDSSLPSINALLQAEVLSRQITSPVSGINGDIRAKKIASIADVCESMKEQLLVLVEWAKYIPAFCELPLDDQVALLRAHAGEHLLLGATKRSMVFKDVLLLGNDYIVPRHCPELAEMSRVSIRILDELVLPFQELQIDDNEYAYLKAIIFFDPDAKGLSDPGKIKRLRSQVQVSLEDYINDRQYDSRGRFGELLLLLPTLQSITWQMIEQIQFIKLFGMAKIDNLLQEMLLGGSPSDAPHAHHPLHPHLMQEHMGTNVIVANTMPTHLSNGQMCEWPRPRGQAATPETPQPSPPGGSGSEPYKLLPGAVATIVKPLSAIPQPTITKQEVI
Chain of Estrogen-related receptor gamma (Homo sapiens) (P62508 whole entry, looked up, the tested form may be a part): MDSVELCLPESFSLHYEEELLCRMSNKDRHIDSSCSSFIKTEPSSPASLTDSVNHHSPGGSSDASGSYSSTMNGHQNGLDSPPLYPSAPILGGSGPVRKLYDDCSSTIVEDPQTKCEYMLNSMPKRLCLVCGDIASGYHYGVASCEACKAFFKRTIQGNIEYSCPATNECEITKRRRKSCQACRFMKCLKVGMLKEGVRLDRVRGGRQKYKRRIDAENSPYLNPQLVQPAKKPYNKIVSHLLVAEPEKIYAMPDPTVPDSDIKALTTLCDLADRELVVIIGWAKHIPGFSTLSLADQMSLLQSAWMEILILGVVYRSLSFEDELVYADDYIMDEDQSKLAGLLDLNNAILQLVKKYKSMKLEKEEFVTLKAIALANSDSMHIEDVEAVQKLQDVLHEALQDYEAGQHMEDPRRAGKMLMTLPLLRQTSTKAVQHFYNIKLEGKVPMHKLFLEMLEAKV
Chain of Oxysterols receptor LXR-alpha (Homo sapiens) (Q13133 whole entry, looked up, the tested form may be a part): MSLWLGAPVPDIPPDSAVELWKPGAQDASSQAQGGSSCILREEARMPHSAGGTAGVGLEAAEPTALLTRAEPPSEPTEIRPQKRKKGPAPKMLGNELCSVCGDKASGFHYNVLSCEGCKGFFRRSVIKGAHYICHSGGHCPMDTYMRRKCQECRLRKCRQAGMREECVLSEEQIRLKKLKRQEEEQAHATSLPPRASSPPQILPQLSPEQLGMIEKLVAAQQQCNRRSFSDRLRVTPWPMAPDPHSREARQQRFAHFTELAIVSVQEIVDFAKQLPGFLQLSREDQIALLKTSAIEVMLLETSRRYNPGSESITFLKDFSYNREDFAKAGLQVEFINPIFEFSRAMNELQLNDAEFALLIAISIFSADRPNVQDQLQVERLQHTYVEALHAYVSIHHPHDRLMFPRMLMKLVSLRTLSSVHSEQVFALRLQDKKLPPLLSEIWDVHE
Chain of Bile acid receptor (Homo sapiens) (Q96RI1 whole entry, looked up, the tested form may be a part): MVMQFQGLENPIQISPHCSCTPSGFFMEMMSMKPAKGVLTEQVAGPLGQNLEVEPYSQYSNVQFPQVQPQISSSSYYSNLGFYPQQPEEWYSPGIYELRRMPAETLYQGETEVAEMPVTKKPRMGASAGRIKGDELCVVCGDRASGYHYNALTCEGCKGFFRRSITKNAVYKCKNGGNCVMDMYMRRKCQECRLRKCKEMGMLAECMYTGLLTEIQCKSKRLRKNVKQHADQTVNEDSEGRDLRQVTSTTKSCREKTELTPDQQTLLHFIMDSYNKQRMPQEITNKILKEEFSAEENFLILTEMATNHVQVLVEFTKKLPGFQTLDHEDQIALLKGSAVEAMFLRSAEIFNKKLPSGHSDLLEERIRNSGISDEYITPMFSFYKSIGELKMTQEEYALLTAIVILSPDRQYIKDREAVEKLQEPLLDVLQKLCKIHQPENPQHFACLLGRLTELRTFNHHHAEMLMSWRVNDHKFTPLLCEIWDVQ
Chain of Steroid hormone receptor ERR1 (Homo sapiens) (P11474 whole entry, looked up, the tested form may be a part): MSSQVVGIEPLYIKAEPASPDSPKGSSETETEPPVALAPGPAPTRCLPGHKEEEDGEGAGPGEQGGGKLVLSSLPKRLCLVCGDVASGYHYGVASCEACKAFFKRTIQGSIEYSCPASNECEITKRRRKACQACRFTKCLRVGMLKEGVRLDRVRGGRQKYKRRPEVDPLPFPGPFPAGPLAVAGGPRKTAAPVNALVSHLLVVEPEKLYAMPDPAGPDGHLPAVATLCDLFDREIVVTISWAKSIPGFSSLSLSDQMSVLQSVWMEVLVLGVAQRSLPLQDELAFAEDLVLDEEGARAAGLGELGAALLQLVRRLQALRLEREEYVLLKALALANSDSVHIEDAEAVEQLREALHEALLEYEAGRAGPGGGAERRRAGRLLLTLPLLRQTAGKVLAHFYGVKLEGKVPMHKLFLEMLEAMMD

In the case of `C[C@]12C=CC(=O)C=C1CC[C@@H]1[C@@H]2C(=O)C[C@@]2(C)[C@H]1CC[C@]2(O)C(=O)CO`, the result in [1], in [2], in experiment [3], in [4], in experiment [6] and in experiment [7] was inactive. The compound was classed as inactive in experiment [8]. Moreover, the AC50 in experiment [5] was 58.3 µM (active).

Turning to `CCOC(=O)CCC(=O)OCC`, the result in experiment [1], in experiment [2], in experiment [3], in experiment [4], in experiment [9] and in experiment [6] was inactive. The call in experiment [10] and in experiment [8] was inactive.

As for `Nc1ccc(S(=O)(=O)c2ccc(N)cc2)cc1`, the outcome in experiment [1], in experiment [2], in experiment [3], in [5], in [6] and in experiment [11] was inactive. For the same compound, the result in experiment [12], in experiment [13], in [7], in experiment [14], in experiment [15] and in experiment [16] was inactive. Also, in experiment [8], the call was inactive.

Regarding `Cc1ccc2ncccc2c1`, the outcome in experiment [1], in experiment [2], in [3], in [6], in [11] and in [17] was inactive. Further, the compound was classed as inactive in [18] and in experiment [8].

As to `CCCCCCCCCCCCCCCC`, the result in experiment [1], in [2], in [3], in [5], in experiment [6] and in [17] was inactive. In addition, the compound was classed as inactive in experiment [13], in [7], in [14], in [10], in [15] and in [8].

Regarding `Nc1ccc2c(c1)C(=O)c1ccccc1C2=O`, the result in experiment [1], in experiment [2], in experiment [3], in [19], in experiment [6] and in experiment [7] was inactive. The result in [16] and in [8] was inactive. Besides, the AC50 in [5] is 13.6 µM (active).
